PubChem BioAssay (EPA / NIEHS)
Active and inactive are the calls of the source. Rule for the calls: active = hit-call score of the fitted dose curve at least 0.9, where 1 is the maximum; inactive = score below 0.9.

The molecules below were run on TTR (gene 7276) (assay: CCTE_GLTED_hTTR_0.125uM: CCTE's human Transthyretin (hTTR) Inhibition Assay, with 0.125uM TTR, Great Lakes Toxicology and Ecology Division (GLTED) Lab (AID 2284431)).
Summary of the method: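 Cell-free displacement of the fluorescent probe ANSA from human TTR (0.125uM) after 2 h incubation with test chemical. Fluorescence read at 380 nm excitation/475 nm emission; loss of signal fitted relative to DMSO baseline.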

| SMILES | AC50 |
| --- | --- |
| COP(=S)(OC)Oc1nc(Cl)c(Cl)cc1Cl | 0.274 µM (active) |
| CCCN(CCC)c1c([N+](=O)[O-])cc(S(N)(=O)=O)cc1[N+](=O)[O-] | 9.88 µM (active) |
| Cc1ccc(-c2c(Cl)nc(C#N)n2S(=O)(=O)N(C)C)cc1 | 0.0946 µM (active) |
| O=C(O)COc1nc(Cl)c(Cl)cc1Cl | 6.69 µM (active) |
| C=CC1(C)OC(=O)N(c2cc(Cl)cc(Cl)c2)C1=O (stereo not given) | 1.68 µM (active) |
| Oc1ccccc1-c1ccccc1 | 14.2 µM (active) |
| COC(=O)C(C)Oc1ccc(Oc2ccc(Cl)cc2Cl)cc1 (stereo not given) | 1.12 µM (active) |
| Fc1ccc(Oc2ccnc3cc(Cl)cc(Cl)c23)cc1 | 2.74 µM (active) |
| CCON=C(CC)C1=C(O)CC(c2c(C)cc(C)cc2C)CC1=O (stereo not given) | 9.92 µM (active) |
| Cc1cc(Cl)ccc1OCC(=O)O | 22.1 µM (active) |
